Screens (PubChem BioAssay)
Tau fluor cs: Counterscreen qHTS for Inhibitors of Tau Fibril Formation, Fluorescence Polarization. AID 1463, 2008. 280,000 tested, 0.93% active. Potency, µM (top dose mostly 57.7 µM). tau K18 P301L Alexa594 fluorescence, heparin fibrillization; note: nearly all actives have a fitted effect of over 55% in size
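Human tau K18 P301L (15 uM unlabeled, 0.24 uM Alexa 594-labeled) in 100 mM sodium acetate pH 7 with 20 uM heparin, 6 hr at 37 C. ThT 30 uM added, 1 hr ambient; Alexa 594 FP and total fluorescence read at 555/632 nm.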
Tau ThT inhib: qHTS for Inhibitors of Tau Fibril Formation, Thioflavin T Binding; Microtubule-associated protein tau (Homo sapiens), P10636; recombinant tau K18 P301L (four-repeat tau fragment), heparin-induced fibrillization, ThT fluorescence; Potency, µM (top dose mostly 57.4 µM), most hits filed as inhibitors; 270,000 tested, 2.1% active; note: nearly all actives have a fitted effect of over 55% in size
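Tau K18 P301L fragment (15 uM unlabeled plus 0.24 uM Alexa 594-labeled) in 100 mM sodium acetate pH 7 with compound, fibrillization induced by 20 uM heparin for 6 hr at 37 C. Thioflavin T (30 uM) added, fluorescence read after 1 hr (ex 450, em 510 nm).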
NPSR antagonist: qHTS Assay for Antagonists of the Neuropeptide S Receptor: cAMP Signal Transduction. Potency, µM (top dose mostly 38.3 µM), actives largely listed as inhibitors. CHO-NPSR cells, cAMP TR-FRET, antagonist mode. AID 1461, 2008. Q6W5P4. 220,000 tested, 1% active; note: nearly all actives have a fitted effect of over 50% in size
ALDH1A1 block: qHTS Assay for Inhibitors of Aldehyde Dehydrogenase 1 (ALDH1A1) | Aldehyde dehydrogenase 1A1 (Homo sapiens), P00352 | Purified ALDH1A1, NADH fluorescence, propionaldehyde substrate | Potency, µM (doses to about 75.3 µM), actives largely listed as inhibitors | 220,000 tested, 7.3% active | AID 1030, 2008; active = well fitted inhibition curve with a large enough effect, not every such curve was filed as active; inconclusive = small, poorly fitted or top-dose-only effect, or another doubt; inactive = no such curve, though single readings can be large or run the other way
Target sequence (P00352 whole entry, looked up): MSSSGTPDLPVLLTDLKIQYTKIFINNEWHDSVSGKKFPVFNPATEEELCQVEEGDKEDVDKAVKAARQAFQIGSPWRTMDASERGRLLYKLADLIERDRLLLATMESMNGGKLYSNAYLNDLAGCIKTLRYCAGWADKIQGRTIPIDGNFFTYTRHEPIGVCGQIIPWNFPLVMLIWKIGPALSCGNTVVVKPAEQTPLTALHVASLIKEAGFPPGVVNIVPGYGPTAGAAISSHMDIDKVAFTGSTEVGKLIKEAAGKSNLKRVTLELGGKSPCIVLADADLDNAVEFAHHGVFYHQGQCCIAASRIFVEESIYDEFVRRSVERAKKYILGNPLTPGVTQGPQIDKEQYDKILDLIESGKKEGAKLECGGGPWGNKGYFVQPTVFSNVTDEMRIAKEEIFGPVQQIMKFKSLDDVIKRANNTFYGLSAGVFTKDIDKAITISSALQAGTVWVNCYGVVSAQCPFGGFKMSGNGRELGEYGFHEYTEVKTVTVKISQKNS
Tau FP inhib: qHTS for Inhibitors of Tau Fibril Formation, Fluorescence Polarization; AID 1468, 2008; Microtubule-associated protein tau (Homo sapiens), P10636; Potency, µM (top dose mostly 57.7 µM), usual class: inhibitors; 280,000 tested, 0.39% active; K18 P301L tau heparin fibrillization, Alexa594 FP, 6 h; note: nearly all actives have a fitted effect of over 55% in size
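FP of Alexa 594-tau after heparin (20 uM) induction. Substrate: human K18 P301L, 15 uM unlabeled, 0.24 uM labeled. Buffer 100 mM sodium acetate pH 7. 6 hr, 37 C.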
HPGD block: qHTS Assay for Inhibitors of HPGD (15-Hydroxyprostaglandin Dehydrogenase). 15-hydroxyprostaglandin dehydrogenase [NAD(+)] (Homo sapiens), P15428. purified HPGD, NADH fluorescence kinetic, PGE2 substrate. Potency, µM, usual class: inhibitors. 150,000 tested, 4.3% active; active = well fitted inhibition curve with a large enough effect, not every such curve was filed as active; inconclusive = small, poorly fitted or top-dose-only effect, or another doubt; inactive = no such curve, though single readings can be large or run the other way
Target sequence (P15428 whole entry, looked up): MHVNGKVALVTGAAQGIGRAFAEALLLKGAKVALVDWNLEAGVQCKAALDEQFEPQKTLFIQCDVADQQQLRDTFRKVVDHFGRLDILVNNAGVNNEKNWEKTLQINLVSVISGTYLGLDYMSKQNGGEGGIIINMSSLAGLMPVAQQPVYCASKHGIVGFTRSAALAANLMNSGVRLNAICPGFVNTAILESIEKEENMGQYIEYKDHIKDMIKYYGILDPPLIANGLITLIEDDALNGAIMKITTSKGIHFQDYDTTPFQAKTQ
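20 nM HPGD preincubated 15 min at room temperature with compound in 50 mM Tris-HCl pH 8, 0.01% Tween 20. Started with 1 mM NAD+ and 30 uM prostaglandin E2; NADH fluorescence (360/450 nm) read 5 times over 30-s intervals, last minus first.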
Numbers stand for hits; 0 = inactive; ? = inconclusive; - = no result shown; ! = not confirmed by another sample; [ ] = dose if it differs, or a comment. In the library only some 9.5% were active in any assay of this set; here they are far more common. Unless noted, calls come from the whole dose curve; as a rule, active = well fitted curve in the direction sought with a large enough effect; inconclusive = small, poorly fitted or top-dose-only effect, or another doubt; inactive = no such curve, though single readings can be large; an effect the other way counts as inactive or inconclusive.

SMILES | Tau fluor cs | Tau ThT inhib | NPSR antagonist | ALDH1A1 block | Tau FP inhib | HPGD block
COc1cccc(N2C(=O)C3CCCN3C2c2ccc(Cl)cc2)c1 (stereo not given) | 0 | 0 | 0 | 0 | 0 | 0
O=C(NNc1nc2ccccc2nc1C(F)(F)F)c1ccccc1 | 0 | 0 | 0 | ? | 0 | 0
COC(=O)c1cc(-c2ccc(OC)c(OC)c2)n[nH]1 | 0 | ? | 0 | 0 | 0 | 0
CCc1nnc(NS(=O)(=O)c2ccc(NC(=S)NC(=O)/C=C/c3ccc(F)cc3)cc2)s1 | 0 | ? | 10µM | ? | 0 | 0
COc1ccc(C(=O)C(OC(=O)CNC(=O)c2ccco2)c2ccccc2)cc1 (stereo not given) | 0 | 0 | 0 | 20µM | 0 | 0
O=C(c1ccc(NS(=O)(=O)c2ccccc2)cc1)N1CCCC1 | 0 | 0 | 0 | ? | 0 | 18µM
Cc1ccc(C(=O)NCc2ccc(N(C)C)cc2)cc1NC(=O)c1nsc2ccccc12 | ? | 0 | - | - | 0 | -
O=C(O)c1ccccc1-c1ccc(/C=C/c2cc(C(F)(F)F)[nH]c(=O)n2)o1 | 0 | 0 | 0 | ? | 0 | -
Cc1oc(-c2ccccc2Cl)nc1CSCC(=O)NC1CCCC1 | 0 | 0 | 0 | 14µM | 0 | 0
COc1cccc(-n2c(=O)c3sc4ccccc4c3n(CC(=O)Nc3cccc(Cl)c3)c2=O)c1 | ? | 0 | - | - | 22µM | -
CC(=O)/C=C/c1ccc(C)o1 | 0 | ? | 0 | ? | ? | -
COCCCNC(=O)CSc1nc(-c2ccc(OC)c(OC)c2)[nH]c1-c1ccc(F)cc1 | ? | ? | - | - | 0 | -
O=C(CCc1nc2ccccc2c(=O)[nH]1)OCC(=O)N1CCN(S(=O)(=O)c2ccccc2)CC1 | 0 | 0 | 0 | 0 | 0 | 0
Cc1cccc(OCc2n[nH]c(=S)o2)c1 | 0 | 0 | 0 | ? | 0 | 0
CCCCCn1c(SCCc2ccccc2)nc2c1c(=O)[nH]c(=O)n2C | 0 | 0 | 0 | ? | 0 | 0
Cc1ccc(CS(=O)(=O)CCC(=O)NCCCN2CCCC2=O)cc1 | 0 | 0 | 0 | 0 | 0 | 0
Cc1ccc(-c2noc(CCC(=O)NCC3CCCO3)n2)cc1 (stereo not given) | 0 | 0 | 0 | 0 | 0 | 18µM
Cc1oc(-c2ccccc2Cl)nc1CSCC(=O)N1CCCC1 | 0 | 0 | 0 | ? | 0 | 0
COc1ccccc1CCNC(=O)Cc1c(C)c2c(cc(C)c3c(C)coc32)oc1=O | 0 | 0 | - | - | 0 | -
COc1cccc(/C=N/NC(=O)C(=O)NCc2cccnc2)c1OC | 0 | 0 | 0 | 16µM | 0 | -
COC(=O)CC1C(=O)NCCN1C(=S)NC(=O)c1sc2ccccc2c1Cl (stereo not given) | 0 | 0 | 0 | 13µM | 0 | -
Cc1[nH]c2ccccc2c1C(C[N+](=O)[O-])c1cccs1 (stereo not given) | ? | 0 | ? | 0 | 0 | -
Cc1nc(NCC2CCCO2)c2nnn(Cc3ccccc3)c2n1 (stereo not given) | 0 | 0 | 0 | 22.4µM | 0 | 0
CC(C)(C)OC(=O)NCCc1nnc(SCc2ccc(Cl)cc2Cl)o1 | 0 | 0 | 0 | ? | 0 | ?
CC1(C)CCC(NC(=O)[C@@H](N)CCC(=O)O)CC1 | 0 | 0 | 0 | 0 | 0 | 0
SMILES | Tau fluor cs | Tau ThT inhib | NPSR antagonist | ALDH1A1 block | Tau FP inhib | HPGD block
CC(=O)c1cccc(NC(=O)COC(=O)C2=COCCO2)c1 | 0 | 0 | 0 | 0 | 0 | -
O=C(NCc1ccccc1Cl)C1CCN(C(=O)c2sccc2-n2cccc2)CC1 | 0 | 0 | 0 | 1.4µM | 0 | 0
CCc1cc2c(nc1CC)CCN(CC/C(C)=N/O[C@@H](C)c1cn([C@@H]3COC[C@@H]3O)nn1)C2 | 0[11.6 µM] | 0[11.5 µM] | - | 0[13.5 µM] | 0[11.6 µM] | -
O=C(Cc1ccc(F)cc1)N1CCC(c2nc3c(nnn3Cc3ccc(F)cc3)c(=O)[nH]2)CC1 | 0 | 0 | - | - | 0 | -
Cc1cc(=O)[nH]c(SCC(=O)N2CCCc3ccccc32)n1 | 0 | 0 | 0 | 0 | 0 | 0
Cc1cccc(C(=O)N2CCN(c3ccc([N+](=O)[O-])c(N4CCOCC4)c3)CC2)c1 | 0 | ? | 0 | 5.01µM | 0 | 0
CCOC(=O)Cn1c(=O)oc2cc(S(=O)(=O)N3CCN(c4ccc(F)cc4)CC3)ccc21 | 0 | 0 | - | - | 0 | -
N[C@H](C(=O)N[C@@H]1C(=O)N2C(C(=O)O)=C(Cl)CS[C@@H]12)c1ccccc1 | - | - | - | 11µM! | - | 0
CS(=O)(=O)N1N=C(c2ccccc2)CC1c1ccc2c(c1)OCO2 (stereo not given) | 0 | 0 | 0 | 2.38µM | 0 | 0
Cc1ccc(/C=N/NC(=O)CSc2nnc(-c3ccc(Cl)cc3)n2-c2ccccc2)o1 | 0 | 0 | 0 | 10µM | 0 | ?
CCOC(=O)c1cc(CC)sc1NC(=O)CC1Sc2ccc(C(F)(F)F)cc2NC1=O (stereo not given) | 0 | 0 | 0 | 0 | 0 | 0
CC(C)C(C(=O)O)N1C(=O)/C(=C/C=C/c2ccco2)SC1=S (stereo not given) | ? | 13µM | 0 | ? | 25µM | 3.5µM
CC(C)CNC(=O)CSc1ccc(Cl)cc1 | 0 | 0 | 0 | 0 | 0 | 15.8µM
CN1C[C@@H]2C(c3ccc(Cl)nc3)C3(c4cccnc4)CC2(C3)[C@H]1c1ccccc1 (stereo not given in full) | 0 | ? | ? | 0 | 0 | 0
N[C@@H](C(=O)O)[C@@H](CC(=O)O)c1ccc(Cl)cc1 | 0 | 0 | - | 0 | 0 | -
Cc1cc(C)n2nc(C(=O)N3CCCC(CNS(=O)(=O)c4cccs4)C3)cc2n1 (stereo not given) | 0 | 0 | 0 | ? | 0 | -
COc1ccc(/C=N/N=C2/SCC(=O)N2Cc2ccccc2)cc1 | ? | 0 | ? | - | 0 | -
CCCCN1/C(=C/c2ccc3ccccc3[n+]2CC)Sc2ccccc21 | 0 | 14µM | 0 | ? | 0 | -
Cc1cc(=O)n2[nH]c(C)c(-c3ccccc3)c2n1 | 0 | 0 | 0 | 0 | 0 | 0
CC1=NN(C(N)=S)C(=O)C1N=Nc1c(C)cc(C)cc1C (stereo not given) | 0 | 4.5µM | 0 | 0 | 0 | 0
CCOC(=O)c1ccccc1OC(=O)CS(=O)c1ccccc1[N+](=O)[O-] (stereo not given) | ? | ? | 0 | 22µM | 0 | -
CCOC(=O)c1c(-c2ccc(Cl)cc2)csc1NC(=O)CNCc1ccco1 | 0 | 0 | 10µM | - | 0 | -
OCC1OC(c2ccc3c(c2)OCO3)C=CC1Oc1cc(Cl)cc(Cl)c1 (stereo not given) | 0[11.6 µM] | 0[11.5 µM] | - | ? | 0[11.6 µM] | -
Nn1cc(-c2ccccc2)nc1SCC(=O)Nc1ccc2c(c1)OCO2 | 0 | 0 | 0 | 1.41µM | 0 | 0
CSc1nnc(C)c(/C=C/Nc2ccc(C)cc2)n1 | 0 | 5µM | 0 | 0 | 0 | 0
Cc1cc(/C=C2\SC(=S)NC2=O)c(C)n1-c1ccc(O)cc1 | 22.4µM[quencher] | 7.94µM | ? | - | 0 | -
Cc1ccc(Nc2nc(-c3ccncc3)cs2)cc1 | 0 | ? | 0 | 0 | 0 | -
